# Entries with a potency or affinity are not part of this list. Results filed as inconclusive are left out. Unmarked numbers belong to inactive results.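 The calls were made as follows: active = signal-lowering compounds whose fitted half-maximal concentration is at or below twice the top tested dose in every run; inconclusive = runs disagree, flat 30 to 70% inhibition, or poor curve fit; inactive = the rest.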
# Test: inhibitors of CMV-promoter luciferase reporter, dose response, counter-screen for Pax8 inhibitor project, cell-based, HEK293, luminescence, dry powder (AID 743020);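 also: HEK293 cells stably expressing the CMV luciferase reporter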
# Details: SteadyGlo luminescence, 24 h; series mostly up to 35 µM; activity change, negative = inhibition: at the top concentration
row,Compound,"activity change, negative = inhibition"
1,C[C@@H]1CCCCO[C@@H](CN(C)Cc2ccc(C(F)(F)F)cc2)[C@@H](C)CN([C@@H](C)CO)C(=O)c2cc(NS(=O)(=O)c3ccc(F)cc3)ccc2O1,1.51% [at 30 µM]
2,COc1ccc(NC(=O)Nc2ccc3c(c2)C(=O)N([C@@H](C)CO)C[C@@H](C)[C@@H](CN(C)CC2CCCCC2)OCCCC[C@@H](C)O3)cc1,-3.71%
3,COC(=O)[C@]12CCCCC=C1N(Cc1ccc(Cl)cc1Cl)C(=O)[C@H](CC(=O)N1CCN(C(=O)c3ccco3)CC1)C2,4.73%
4,CC1(Cc2ccc(OC(F)(F)F)cc2)C(=O)Nc2ccc(S(=O)(=O)NC3CCCCC3)cc21 (stereo not given),5.73%
5,C[C@@H]1CN([C@H](C)CO)C(=O)c2cc(NC(=O)Nc3ccc(F)cc3)ccc2O[C@@H](C)CCCCO[C@@H]1CN(C)Cc1ccc2c(c1)OCO2,1.71%
6,COc1cccc(S(=O)(=O)N2CC[C@H]3[C@@H](CO)N(C)c4ccc(C#Cc5ccc(F)cc5)cc4[C@H]32)c1,5.07%
7,CCOc1ccc(C(CN2CCOCC2)C(C)=O)cc1OC (stereo not given),13%
8,C[C@@H]1CCCCO[C@H](CN(C)Cc2ccc(C(F)(F)F)cc2)[C@H](C)CN([C@@H](C)CO)C(=O)c2cc(NS(=O)(=O)c3cccs3)ccc2O1,-6.48%
9,C[C@@H]1CN([C@@H](C)CO)C(=O)Cc2cc(NC(=O)NC3CCCCC3)ccc2O[C@@H]1CN(C)Cc1ccc(-c2ccccc2)cc1,-5.95%
10,O=C(Nc1ccc(Cl)c(Cl)c1)N[C@@H]1CC[C@H](CCn2cc(C3CCCCC3)nn2)O[C@H]1CO,0.524%
11,C[C@@H]1CCCCO[C@@H](CN(C)Cc2ccc(C(F)(F)F)cc2)[C@@H](C)CN([C@@H](C)CO)C(=O)c2cc(NS(=O)(=O)c3ccccc3)ccc2O1,3.63%
12,N#Cc1ccc(-c2ccc(C3[C@@H]4CN(C(=O)C5CC5)C[C@H]3N4)cc2)cc1 (stereo not given in full),2.04%
13,Cc1ccc(-c2csc3ncnc(Sc4nnc(CN5CCCCCC5=O)o4)c23)cc1,6.16%
14,C[C@@H]1CN([C@@H](C)CO)C(=O)Cc2cc(NC(=O)CCC(F)(F)F)ccc2O[C@H]1CN(C)Cc1ccc(-c2ccccc2)cc1,7.07%
15,O=C(Nc1cccc(NC(=O)c2cccs2)c1)c1ccc([N+](=O)[O-])o1,13.9%
16,C[C@@H]1CCCCO[C@H](CN(C)Cc2ccc(C(F)(F)F)cc2)[C@H](C)CN([C@H](C)CO)C(=O)c2cc(NS(=O)(=O)c3ccccc3)ccc2O1,3.76%
17,O=S(=O)(c1ccccc1F)N1CC[C@@H]2[C@@H](CO)Nc3ccc(C4=CCCCC4)cc3[C@@H]21,6.1%
18,Cc1noc(C)c1S(=O)(=O)N(C)C[C@@H]1OCCCC[C@H](C)Oc2ccc(NS(=O)(=O)c3ccc(Cl)cc3)cc2C(=O)N([C@H](C)CO)C[C@@H]1C,-3.67%
19,C[C@@H]1CCCCO[C@H](CN(C)Cc2ccc(Cl)c(Cl)c2)[C@H](C)CN([C@@H](C)CO)C(=O)c2cc(NC(=O)Nc3ccccc3)ccc2O1,0.83%
20,O=C(c1cc([N+](=O)[O-])ccc1N1CCOCC1)N1CCN(c2ccccc2)CC1,-25.1%

row,Compound,"activity change, negative = inhibition"
1,C[C@H](CO)N1C[C@H](C)[C@@H](CN(C)S(=O)(=O)c2ccc(Cl)cc2)OCCCC[C@H](C)Oc2ccc(NS(=O)(=O)c3ccc(Cl)cc3)cc2C1=O,-3.22%
2,Cc1ccc(NC(=O)Cn2ncc(Cl)c(Cl)c2=O)cc1S(=O)(=O)N1CCCCC1,122%
3,CCOc1ccc(NC(=O)Nc2cc(OCC(F)(F)F)cc(OCC(F)(F)F)c2)cc1,19.3%
4,COc1ccc(NC(=O)c2c(Nc3ccccc3)sc(C(=O)c3ccc(F)cc3)c2N)cc1,-15.4%
5,C[C@@H]1CN([C@H](C)CO)S(=O)(=O)c2ccc(C#CC3CCCC3)cc2O[C@@H]1CN(C)C(=O)Cc1ccncc1,11.6%
6,COc1ccc(-c2nc3c(c(SCC(=O)Nc4cccc(O)c4)n2)Cc2c(CO)cnc(C)c2O3)cc1,20.3%
7,CCN(CC)S(=O)(=O)c1cc(NC(=O)Cn2ncc(Cl)c(Cl)c2=O)ccc1C,-17.5%
8,O=C(C[C@H]1CC[C@H]2[C@@H](COC[C@@H](O)CN2Cc2ccc(Oc3ccccc3)cc2)O1)N1CCCCC1,1.71%
9,O=C(Nc1ccccc1)NN(C(=O)CCl)c1ccccc1,4.69%
10,C[C@@H]1CCCCO[C@@H](CN(C)C(=O)Nc2cccc3ccccc23)[C@H](C)CN([C@H](C)CO)C(=O)c2cc(NS(=O)(=O)c3ccccc3)ccc2O1,1.1%
11,CCCNC(=O)Nc1ccc2c(c1)OC[C@H](C)N(Cc1ccc(-c3ccccn3)cc1)C[C@@H](C)[C@@H](OC)CN(C)C2=O,5.23%
12,Cc1ccc(NC(=O)CN(C)C(=O)Cn2ncc(Cl)c(Cl)c2=O)cc1,18.5%
13,CC(=O)[C@@]1(O)Cc2c(O)c3c(c(O)c2[C@H](O[C@H]2C[C@H](N)[C@H](O)[C@H](C)O2)C1)C(=O)c1ccccc1C3=O,-3.85%
14,CCOC(=O)Nc1ccc2c(c1)N(C(=O)CCN(CC)CC)c1ccccc1S2=O (stereo not given),12.7%
15,CN1c2ccc(-c3cccc(F)c3)cc2[C@@H]2[C@@H](CCN2C(=O)Cc2ccccc2)[C@@H]1CO,5.06%
16,O=C(NC12CC3CC(CC(C3)C1)C2)c1ccc([N+](=O)[O-])o1,8.93%
17,C[C@@H]1CN([C@H](C)CO)C(=O)Cc2cc(NC(=O)Nc3ccc(F)cc3)ccc2O[C@H]1CN(C)Cc1ccc(Cl)c(Cl)c1,9.92%
18,COc1ccc(NC(=O)Nc2ccc3c(c2)CC(=O)N([C@H](C)CO)C[C@@H](C)[C@@H](CN(C)Cc2ccc(Oc4ccccc4)cc2)O3)cc1,3.93%
19,Nc1nnnn1/N=C/C(Br)=C/c1ccccc1,12.8%
20,C[C@@H]1CCCCO[C@H](CN(C)Cc2ccc(C(F)(F)F)cc2)[C@H](C)CN([C@H](C)CO)C(=O)c2cc(NS(=O)(=O)c3cccs3)ccc2O1,1.46%
